The full ranking holds about 33,000 sequences; the median of “E-score (-0.5 to 0.5)” is about -0.04, and the highest 2% start at about 0.36. This is one part of a sample in which the highest values are shown more often than they occur.
molecular target: T1, Hmlalpha2 (UniProt P0CY09); test: PBM E-score (8-mer binding enrichment) (E-score (-0.5 to 0.5)); higher = stronger / more preferred TF binding; conditions: protein concentration: 200 nM; construct: GST-full length
T1 sequence: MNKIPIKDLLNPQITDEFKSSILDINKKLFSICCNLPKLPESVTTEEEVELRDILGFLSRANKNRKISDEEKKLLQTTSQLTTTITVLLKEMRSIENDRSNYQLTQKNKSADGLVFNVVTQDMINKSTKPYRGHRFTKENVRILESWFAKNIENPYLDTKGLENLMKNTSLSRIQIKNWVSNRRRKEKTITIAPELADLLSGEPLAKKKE
Method: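 Universal 'all 10-mer' protein binding microarrays (Agilent AMADID 015681) probed with GST-tagged S. cerevisiae TFs (full-length or DBD) made by in vitro transcription/translation (PURExpress), about 100-200 nM. Bound TF was detected with fluorescent anti-GST. Each ungapped 8-mer (which stands for itself and its reverse complement) is scored by the PBM enrichment score (E-score), a modified Wilcoxon-Mann-Whitney statistic from -0.5 to +0.5, computed with the Universal PBM Analysis Suite. Scale: above 0.35 generally sequence-specific binding.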

Sequence | PBM E-score
CTGTTGTA | 0.253
GAATAATA | 0.168
CTGATGTA | 0.233
AGAGCCGA | -0.106
ATTGCCAA | -0.206
GCTAACAC | 0.366
AAATTACA | 0.424
GTACACCA | 0.089
TAGTCGCA | -0.085
CCCTTATC | -0.0289
TCTGCGCA | -0.00074
CATTACCC | -0.00064
CTCCAGGC | -0.185
AAATAACA | 0.316
AGCCCTAA | 0.00565
AAATCCGC | -0.125
TGTTGTAA | 0.401
ATACAACA | 0.355
AACATTTA | 0.242
TACGTCGA | 0.0708
GACATAGA | 0.145
CGGGGAGA | -0.256
GCATAGCC | -0.0671
CTACATAA | 0.317
GCTGGGAC | -0.263

Sequence | PBM E-score
GGCGTTAA | 0.216
ACGTAACC | 0.22
ATCGGGGC | -0.175
AACACATA | 0.39
ATATACAT | 0.435
CTTGTACA | 0.403
GAATTTGA | -0.109
TATACAGA | 0.251
AACACGAC | 0.424
AATAAGCC | -0.212
AGGCCCGC | -0.162
GAATAACA | 0.39
TCAGAACA | 0.196
TGTATACA | 0.428
GACATTTA | 0.191
ATGCCCTG | -0.0289
ACAGTCTG | -0.159
AAACACAG | 0.318
CAGGAGCC | -0.225
CTTATGCA | 0.135
TAGTACAA | 0.244
TGTAAACA | 0.461
ATAATACG | 0.239
CATGTAAC | 0.456
CTTGTAAC | 0.36

Sequence | PBM E-score
GTTGTAAA | 0.385
CTTTAACA | 0.363
CACACGCG | 0.264
ACTAGGAG | -0.0601
AGATACAG | -0.0238
CATGTACA | 0.458
CTCTGTAC | -0.00455
CAGTAAAA | 0.134
CATCTGAG | -0.137
CACCTTCC | -0.11
CGTACACA | 0.347
GTGTACAA | 0.439
CCCTTAAA | -0.0696
CTCGCGTA | 0.22
ACCCTTGC | -0.209
CTGACTCA | -0.179
TAACCGCA | 0.0481
TAACTACA | 0.378
GTGTGAGA | 0.0378
TGAAAGAA | 0.129
GCTTGTTA | 0.286
CATGTGGA | 0.144
CCATTGCG | -0.262
GCGTATAA | 0.337
GCTGTTAA | 0.262

Sequence | PBM E-score
CTTGATCC | -0.142
GGTAAGCA | -0.0728
CAAAGGTC | -0.233
CTATTACC | -0.0498
TAAATACA | 0.434
AAAGATTC | 0.196
CCAAGTCC | -0.309
ACACGTAA | 0.396
GCTTAAGC | 0.187
AGGTCTGG | -0.101
GAGTAGAA | 0.147
TGTTATAA | 0.399
GACATGTA | 0.423
ACGTAAAT | 0.376
CGGTGTCA | -0.0723
CTACATTC | 0.0322
ACACTGTA | 0.116
CCCAAACG | -0.123
ATGTTGAC | 0.356
AGTGTGTA | 0.395
CGTAGAAA | 0.31
TGTAGAAA | 0.429
CGATGTAA | 0.417
ATATGTAA | 0.416
CAATGTAA | 0.435

Sequence | PBM E-score
ATGTAGTA | 0.391
GGTATGGA | -0.18
AAGCAGGG | -0.116
CTGTTATC | -0.00298
TCACCTGA | -0.136
AGCATGCT | 0.151
CCCATGTA | 0.447
CACGTAAA | 0.405
AATTACCC | -0.0352
ACTACATA | 0.378
ACTTTGCC | -0.0921
GCATTACC | 8e-05
CGTAGCAG | -0.129
AGTAATAC | 0.211
CGTAACAA | 0.228
ATGTACCC | 0.148
ACATGACG | 0.379
TGTACAAA | 0.422
AATTACAA | 0.436
CCAGTAGC | -0.157
CCGTAATA | 0.159
ATGTACTA | 0.397
AGCATGAT | 0.0873
GATAACAC | 0.39
GAACTCTA | 0.123

Sequence | PBM E-score
AAACATGG | 0.349
AGTTGAAA | 0.0609
AACTAGGG | -0.094
CGCTTACA | 0.287
GATTACGC | 0.345
CTGTAAAC | 0.31
CGTGCAAA | 0.172
ACCAACAA | 0.198
CGGGGCGC | -0.244
ACATGCAC | 0.36
AACAACCG | 0.156
AGAGCGGG | -0.166
AGAATCTC | -0.015
CTGTTAAA | 0.258
CAAGATGA | -0.0169
CTGCCAGC | -0.238
CACACAAG | 0.248
ACCTAGTC | -0.177
CACATCCC | -0.0137
AGTTAACT | 0.129
TACACGCA | 0.442
TAGCTCAA | -0.0444
CGACAATC | -0.19
AAGGAGCT | -0.163
GTTTAAAC | 0.41

Sequence | PBM E-score
ACCATGAT | -0.0585
CCACATAG | -0.105
AATACAGA | 0.204
GCGCGTTA | 0.372
ATGTCATA | 0.311
TGTATTAA | 0.413
CTTCTAGC | -0.197
AGAACCAT | 0.116
ACATGTAG | 0.459
ATGTGTAA | 0.452
GATTCAAC | 0.0589
ACTGCAGG | -0.11
CGTGTAAG | 0.467
CAAACATA | 0.118
TCTTAAAA | -0.0174
TTACCCAA | 0.02
TGACATAA | 0.319
CAAACCCG | -0.0693
ACGTGTGG | 0.136
GCTTCAAC | 0.0375
ACAGTGTA | 0.244
TACATGCA | 0.438
ACTCTCCC | -0.283
CAGTACCG | -0.142
GAGTAAAA | 0.237

Sequence | PBM E-score
ATTTACAC | 0.479
AAGTAAAT | 0.341
CCATGTCC | -0.00972
ACTTTGGA | 0.136
CCTCTCAC | -0.127
TGTTTAAA | 0.34
GGATGACC | -0.218
ACCGTGTA | 0.473
TGGTGACA | 0.087
CCATTACC | -0.0103
AGATGTAC | 0.121
AGTTACAG | 0.0744
CTCTAGAG | -0.148
ACCACGCT | -0.134
CCAGTAGG | -0.239
ACCTGAGT | 0.0645
CACTGCGA | -0.0249
GGATGGAA | -0.175
ACCATGTG | 0.188
AGACTGGA | -0.0528
TCTAAACA | 0.228
AGTACATG | 0.415
ACATGCCT | 0.3
ATACAGAA | 0.199
GCTTAACA | 0.378

Sequence | PBM E-score
AGTATGTA | 0.394
CTGTAAAA | 0.359
ACAACAAG | 0.298
AGTCTCTC | -0.306
CTCTGCCC | -0.109
AGGCTGCC | -0.401
CAAGTAGG | -0.0322
TTACGCAA | 0.391
CATGTGAC | 0.19
GCCATGGA | -0.178
CGTTGTAG | 0.242
CGTGTTTA | 0.436
CTGGGGGA | -0.422
GACGGTCA | -0.196
CACCATGC | -0.0851
TCATTAAA | 0.263
AGTGTCAA | 0.134
AAACGTGA | 0.168
GCACGGTA | -0.0709
ACTTTACT | 0.109
GATAACGC | 0.199
ACCCTAAA | -0.212
GCTTAACC | -0.00807
CAGTAATG | 0.167
CGTACACG | 0.354

Sequence | PBM E-score
CAGCTACC | -0.168
ACTACGCT | 0.106
ATATAACA | 0.384
ACTACATC | 0.275
GGCGTGAA | -0.0431
AAACACAA | 0.322
ACTCTCCT | -0.223
CCTACTCG | -0.202
TAACATGA | 0.462
CCAACCTC | -0.128
AGGTCCAA | -0.112
CTAAGATC | -0.0578
ACCATGCT | 0.0386
GTATATAA | 0.29
ATACATAG | 0.415
GTAATACA | 0.397
CCCAATCA | -0.113
TCACGTAA | 0.393
ACATAACT | 0.325
CCCAATCC | -0.281
CTCGTGGA | -0.107
AGTCTAGG | -0.15
CCCGACAG | -0.191
AGCACGCA | 0.0284
TCTTAACA | 0.404

Sequence | PBM E-score
GTAATTAC | 0.452
AATCTACA | 0.438
GACGTAAA | 0.28
CGTTACAC | 0.385
AACAACAT | 0.385
GACGCTCA | -0.111
CTTGGTCC | -0.159
ACACGTCG | 0.302
ACCTAACT | 0.00114
TCATAGCA | -0.0434
CCTTGGGC | -0.362
AACAGGTG | 0.184
CGCATAGC | -0.0965
AGTGTGTC | 0.174
GGTTTAAC | 0.279
CGACACGC | 0.243
AAGGTCCG | -0.108
AGAATAGC | -0.15
GAACTACA | 0.197
CGTGTATA | 0.452
AACACGAG | 0.377
GAACGATC | -0.0263
AAACGTAT | 0.278
AAATACAC | 0.431
ATCGTGTC | 0.358

Sequence | PBM E-score
CGTGTTCC | 0.2
AGGAAAGC | -0.203
AATACAGG | 0.2
GCCTGTAA | 0.254
AATTTACT | 0.296
ATTTAACC | 0.0603
CTACAAAA | 0.0813
CCCATGGA | -0.1
GTACGCAA | 0.155
AATAATAA | 0.311
CTGAGGGC | -0.3
AACACAAA | 0.261
TGATGTAA | 0.389
ATCTACGA | 0.014
GCACGTAA | 0.348
ACACGCAA | 0.35
CCCTCAGA | -0.285
CTACATAC | 0.327
AGAAAGTG | -0.223
CGGGATAC | -0.16
ACATGGGC | 0.342
ACACGTGT | 0.432
CCATCGCC | -0.261
ACACACAG | 0.364
TATCCTAA | 0.00317

Sequence | PBM E-score
CCTACACG | 0.393
CCGTGTCC | 0.0408
TTATGCAA | 0.11
ATGTGTCA | 0.261
TATTTAGA | 0.28
ACATACAG | 0.336
TCACATCA | 0.00787
TACGGCCA | -0.262
CGGAGGCC | -0.334
ACATGAGT | 0.364
CGCGTTAG | 0.3
CTTTACAA | 0.38
TGGATCCA | -0.063
CTACTACA | 0.304
AACACATC | 0.291
TAGCGTAA | 0.278
GACCTCGC | -0.148
CTCAGTAA | -0.0267
CTGATACC | -0.15
AAACACGT | 0.361
AGATTTAT | 0.0596
TGGCGTAA | 0.108
ATGGCAAG | -0.153
GGATGTTA | 0.299
AACGCATG | 0.248

Sequence | PBM E-score
TAAGCGAA | 0.122
AAGTAAAA | 0.121
GAATTACC | 0.107
CCGCGATC | -0.238
ACATGCAA | 0.398
CATCAACC | 0.0266
GTACGACA | 0.196
AACAAGGC | 0.219
AAGACACG | 0.373
CATGTGTA | 0.427
GACGCGGA | 0.0365
ATGTACAG | 0.289
GTGTAAGA | 0.401
GTATAAAA | 0.282
TAGTGTAA | 0.323
GACATGGA | 0.263
TCCGCCGA | -0.0873
AACACGGG | 0.387
GTAGCGGA | -0.0459

Source: the supplement of paper PMC3334620
